# Rows were chosen to be rich in hits. Some 2.7% of all compounds tested hit in one or more screens of this group.
# RXFP1 ag: qHTS Assay for Agonists of the Relaxin Receptor RXFP1; Relaxin receptor 1 (Homo sapiens), Q9HBX9; AID 2676, 2010; HEK293T-RXFP1 cAMP TR-FRET, 30 min; response scale: percent of porcine relaxin response, buffer zero; Potency, µM (doses to about 57.5 µM), for inactives: at the highest dose activation, hits mostly activators; actives 0.3% (n = 370,000); active = well fitted activation curve with a large enough effect; inconclusive = small, poorly fitted or top-dose-only effect; also: potency is read from the fitted curve at half-maximal effect; % is scaled to controls: 0 for no effect and ±100 for the full control effect; nearly all actives have a fitted effect of over 60% in size
#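 Agonist response is measured as cAMP accumulation in an RXFP1-transfected HEK293T line under PDE4 inhibition. Values are scaled between buffer-only and 29 nM porcine relaxin, and EC50s come from standard Hill equation fits.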
# gsp ag: qHTS for Agonist of gsp, the Etiologic Mutation Responsible for Fibrous Dysplasia/McCune-Albright Syndrome: qHTS. gsp mutant cells, cAMP HTRF, 30 min. Potency, µM (doses to about 76.9 µM), without a hit: top-dose activation (cAMP increase), actives largely listed as activators. actives 0.13% (n = 340,000); active = well fitted activation curve with a large enough effect; inconclusive = small, poorly fitted or top-dose-only effect, or another doubt; inactive = no such curve, though single readings can be large or run the other way; cell line not stated here;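 also: phosphodiesterase inhibitor Ro 20-1724 added with compounds to block cAMP breakdown; potency is read from the fitted curve at half-maximal effect; nearly all actives have a fitted effect of over 60% in size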
#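 Cells in DMEM/10% FBS with G418 were pretreated with compounds in DMSO plus […] (300 uM stock) for 30 min at 37C. cAMP was measured by HTRF (cAMP-d2 plus anti-cAMP antibody-K) after 30 min at room temperature.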
# ClpP mod: qHTS Assay for Activators of ClpP; ATP-dependent Clp protease proteolytic subunit (Bacillus subtilis (strain 168)), P80244; purified B. subtilis ClpP, FRET peptide cleavage, 20 min; Potency, µM (titrated, usually from 57.5 µM), for the others: top-dose activity change, negative = active; actives 1.9% (n = 340,000); AID 651965, 2013; active = well fitted falling curve with a large enough effect; inconclusive = small, poorly fitted or top-dose-only effect; inactive = no such curve, though single readings can be large or run the other way; also: potency is read from the fitted curve at half-maximal effect; the source files actives as falling curves though it sought activators and does not explain the sign; nearly all actives have a fitted effect of over 65% in size
# Target sequence (P80244 whole entry, looked up): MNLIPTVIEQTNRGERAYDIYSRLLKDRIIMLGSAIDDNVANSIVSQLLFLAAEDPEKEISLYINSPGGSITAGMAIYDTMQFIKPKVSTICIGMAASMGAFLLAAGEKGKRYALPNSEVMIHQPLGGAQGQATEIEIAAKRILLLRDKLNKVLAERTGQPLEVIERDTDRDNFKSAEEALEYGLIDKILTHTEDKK
#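 ClpP 10 microg/mL final, pH 8 Tris/KCl buffer with BSA, glycerol, Tween-20; compound pinned in; FRET-FV substrate; RT 20 min; Ex320/Em430; ΔFRET vs ADEP 5.8 microM, DMSO, no enzyme.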
# RXFP1 antagonist: qHTS Assay for Antagonists of the Relaxin Receptor RXFP1; Relaxin receptor 1 (Homo sapiens), Q9HBX9; HEK293-RXFP1, relaxin-stimulated cAMP HTRF, 30 min; hits give low values; activity change, negative = inhibition, % at 57.5 µM; actives 0.59% (n = 350,000);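 active = activity change of -60% or lower, but not beyond a set lower limit; inconclusive = change between -60% and -40%, or beyond the set limit; inactive = change above -40%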; also: % is scaled to controls: 0 for no effect and ±100 for the full control effect
# gsp antag: qHTS for Antagonists of gsp, the Etiologic Mutation Responsible for Fibrous Dysplasia/McCune-Albright Syndrome: qHTS; Potency, µM (series often up to 76.9 µM), without a hit: at the highest dose activity change, negative = inhibition, most hits filed as inhibitors; actives 0.4% (n = 340,000); AID 624288, 2012; gsp-mutant cells, cAMP HTRF, 30 min; calls by dose curve; cell line not stated here;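 also: intracellular cAMP measured with PDE inhibitor Ro 20-1724 present during compound exposure; potency is read from the fitted curve at half-maximal effect; % is scaled to controls: 0 for no effect and ±100 for the full control effect; nearly all actives have a fitted effect of over 65% in size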
#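 HTRF cAMP read-out (cAMP-d2 plus anti-cAMP antibody-K in lysis buffer, 30 min RT). Before lysis, cells are exposed to compounds with […] for 30 min at 37C in DPBS containing Ca/Mg, BSA and Tween 20.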
# pAkt inh: HTS Assay for Inhibitors of Akt Phophorylation: Primary Screen | actives 0.32% (n = 360,000) | activity change, % for hits at 50 µM | AID 651550, 2012 | Neuro2A IGF-stimulated pAkt S473 HTRF, 20 min; hits give low values; in the data active = activity change below about -80%; inconclusive = mostly about -51% to -80%; also: % is scaled to controls: 0 for no effect and ±100 for the full control effect
#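 Neuro2A cells (4,500/well, DMEM with 0.5% FBS) were treated with compound at a single 50 µM final concentration, stimulated with 6 nM IGF for 20 min at 37 °C, and lysed. Phospho-Akt Ser473 was read by HTRF as 665/615 ratio ×10^4.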
# An asterisk follows results filed as active; i = inactive; ? = inconclusive; · = not tested or not shown; ! = a repeat was not active; [ ] = another dose, or the depositor's remark.
SMILES,RXFP1 ag,gsp ag,ClpP mod,RXFP1 antagonist,gsp antag,pAkt inh
CCn1c(=O)n(CC)c2cc(N3CCCC3)c(NC(=O)c3c(F)cccc3F)cc21,-2%,4%,-7%,12,32µM*,·
O=C(NNC(=O)[C@@H]1CCCC[C@@H]1C(=O)O)Nc1ccccc1,3%,13%,1%,3,12%,i
COc1ccc(OC)c(/C=C/c2cc3ccccc3c[n+]2C)c1,·,·,-1%,·,·,·
CCOc1ccccc1CNC(=O)CCCn1c(=O)c2cccn2c2ccc(F)cc21,0%,·,?,-7,·,·
CC(C)COc1ccc(-c2nnc(-c3ccncc3)o2)cc1,22%,8%,32µM*,-1,3%,i
O=C(Nc1ccc(Cl)cc1Cl)[C@@H]1CC=C[C@@H]2CCN(C3CC3)C(=O)[C@@H]21,·,·,2%,·,·,·
CCC1CCCCN1S(=O)(=O)c1ccc(C(=O)Nc2nnc(-c3cccs3)o2)cc1 (stereo not given),1%,5%,-2%,-73*,?,i
COc1ccc(Cl)cc1-n1cc(-c2ccccc2)nc1SCC(=O)Nc1ccc(C)cc1,0%,·,0%,0,·,·
CC(=O)N1c2nc(C(C)C)nn2C2(CCCCC2)[C@@H]2CCCC[C@@H]21,2%,·,0%,-1,·,·
CN1/C(=C\C(=O)c2cccs2)Sc2ccccc21,0%,-13%,-3%,-4,-5%,-104%*
CCOC(=O)C(C)Sc1nc(-c2ccccc2Cl)cc(-c2ccccc2)c1C#N (stereo not given),12%,·,-20%,·,·,·
COc1ccc(OC)c(C2C(C(=O)Nc3nc4ccccc4s3)=C(C)NC3=C2C(=O)CCC3)c1 (stereo not given),3%,-15%,28µM*,-3,32µM*,·
CCOC(=O)C1CCCN(C(=O)CSc2nnnn2C)C1 (stereo not given),·,24%,-1%,8,6%,i
CNC(=O)c1cnc2sc(N3CCC(C)CC3)nn2c1=O,16%,·,4%,0,·,·
COc1ccc(-c2cc(C(F)(F)F)nc(SCC(=O)NC(C)c3ccccc3)n2)cc1 (stereo not given),20%,·,4%,·,·,·
c1ccc(Cc2c(-c3ccccc3)nc3c4ccccc4ccn23)cc1,·,19%,32µM*,3,·,i
COC(=O)c1cc(=O)nc2sc(-c3ccccc3)nn12,1%,-13%,28µM*,-8,-3%,i
CCCc1c(O)c2ccccc2n(-c2ccccc2)c1=O,5%,8%,5.6µM*,1,-2%,i
COCCNC(=O)/C(C#N)=C/c1c(N2CCCCCC2)nc2c(C)cccn2c1=O,27%,-10%[15.4 µM],0%,1,3%,i
O=C(Cn1cc(SCc2ccc(F)cc2)c2ccccc21)N1CCOCC1,0%,-13%,2.8µM*,-7,1%,i
CCOC(=O)Nc1nnc(-c2ccc(OC)cc2)s1,4%,-29%,13µM*,0,-3%,i
CC(=O)c1ccc(N2CCN(c3ccccc3O)CC2)c([N+](=O)[O-])c1,2%,16%[15.4 µM],·,-15,32µM*,i
Cc1cccc(C(=O)NCC(=O)N2CCN(c3ccccn3)CC2)c1,·,-4%,28µM*,1,7%,i
COC(=O)c1ccc(Nc2cc(C)nc(-c3ccccc3O)n2)cc1,25%,?,?,19,-11%,-86%*
CCOC(=O)C(CC)Sc1ccc2nnc(-c3cccnc3)n2n1 (stereo not given),18µM*,46%[15.4 µM],5%,0,17%,i
SMILES,RXFP1 ag,gsp ag,ClpP mod,RXFP1 antagonist,gsp antag,pAkt inh
CC/C(=N\NC(=O)c1nnn(-c2nonc2N)c1CN(C)c1ccccc1)c1ccccc1,3%,-5%,1%,-102*,1%,·
N#C/C(=C\c1c(Cl)cccc1Cl)c1nc2ccccc2[nH]1,-2%,?,-14%,-3,-9%,i
COc1ccc2oc(-c3ccc(C)c(NC(=O)CSc4ccc(Cl)cc4)c3)nc2c1,1%,-27%,11µM*!,17,-5%,i
CCCCC[C@H](O)C=C[C@H]1[C@H](O)CC(=O)[C@H]1CC=CCCCC(=O)O,·,·,·,3,·,·
COc1ccc(CNC(=O)c2cc(-c3ccc(OC)c(OC)c3)on2)cc1,0%,11%,0%,-7,11%,i
CN(C)CCSc1nc(-c2ccccc2)nc2c1CCCC2,5%,20%[15.4 µM],16µM*,-11,2%,i
COc1cc(C(=O)Nc2cccc(OCc3cc(=O)n4cc(C)sc4n3)c2)cc(OC)c1OC,15%,·,5%,·,·,·
CCOc1cc(C)c(-c2onc(C(F)(F)F)c2-c2csc(C)n2)c(O)c1,3%,5%,-2%,-84*,?,i
CC(=O)Nc1ccc(NC(=O)/C=C/c2ccc3c(c2)OCO3)cc1,2%,17%[15.4 µM],·,-12,1%,i
COc1ccc(C(=O)C(CCC(CNC(C)(C)C)C(=O)c2ccc(OC)cc2)CNC(C)(C)C)cc1 (stereo not given),1%,-11%,28µM*,-40,-5%,i
CCCCCn1c(SCCc2ccccc2)nc2c1c(=O)[nH]c(=O)n2C,3%,4%,1%,-1,2%,-112%*
O=C(NCc1ccccc1)NC1CC2CCC(C1)N2Cc1ccco1 (stereo not given),0%,-1%,1%,-7,18%,i
Cc1ccc(C(=O)Nc2ccccc2Oc2ccccc2)o1,·,?,0%,-11,1%,i
COc1ccc([C@]23Cc4cc(OC)c(OC)cc4C(O2)C2=C(CCCC2=O)O3)cc1,2%[11.5 µM],·,·,·,·,·
C=CC[C@@H](CC(=O)OC(C)(C)C)C(=O)OC[C@@H]1CCCN1C(=O)[C@H](CC=C)CC(=O)NCCO,·,·,1%,·,13%,i
Cc1ccc2occ(CC(=O)Nc3c(C(=O)Nc4ccc(Cl)cc4)oc4ccccc34)c2c1,-1%,·,18µM*,-8,·,·
Cc1ccc(NC(=O)c2cccc(NC(=O)/C=C/c3ccco3)c2)cc1C,-2%,1%,-5%,-17,-5%,i

# Assay outcomes deposited in PubChem by National Center for Advancing Translational Sciences (NCATS).
